Screening data: PubChem, National Center for Advancing Translational Sciences (NCATS)
Sfp PPTase inh: inhibitors of Bacillus subtilis Sfp phosphopantetheinyl transferase; Q9F4F7; Biochemical Sfp PPTase activity, qHTS; Potency, µM, inactives show largest response in the series, negative = inhibition, most hits filed as inhibitors; 3.5% of 310,000 active; AID 1490;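 further: the enzyme is Sfp with the accession as filed and its product quenches rhodamine fluorescence; 0% = enzyme reaction without inhibitor and -100% = no enzyme wells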
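Fluorescence-quenching assay: 15 nM Sfp-PPTase preincubated 15 min at room temperature with compound, then 5 uM rhodamine-CoA and 12.5 uM BHQ-2-labelled YbbR peptide added. Fluorescence (ex 525/em 598 nm) read at start and after 30 min; difference gives rate.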
VDR inhibitor: vitamin D3 receptor (human) inhibition. P11473. VDR-SRC2-3 peptide fluorescence polarization, 2 h. Potency, µM, for the others: max response, negative = inhibition, most hits filed as inhibitors. 0.93% of 400,000 active. AID 504847; further: on the % scale 0 is the no-effect control and ±100 the full control effect
Target sequence (P11473 whole entry, looked up): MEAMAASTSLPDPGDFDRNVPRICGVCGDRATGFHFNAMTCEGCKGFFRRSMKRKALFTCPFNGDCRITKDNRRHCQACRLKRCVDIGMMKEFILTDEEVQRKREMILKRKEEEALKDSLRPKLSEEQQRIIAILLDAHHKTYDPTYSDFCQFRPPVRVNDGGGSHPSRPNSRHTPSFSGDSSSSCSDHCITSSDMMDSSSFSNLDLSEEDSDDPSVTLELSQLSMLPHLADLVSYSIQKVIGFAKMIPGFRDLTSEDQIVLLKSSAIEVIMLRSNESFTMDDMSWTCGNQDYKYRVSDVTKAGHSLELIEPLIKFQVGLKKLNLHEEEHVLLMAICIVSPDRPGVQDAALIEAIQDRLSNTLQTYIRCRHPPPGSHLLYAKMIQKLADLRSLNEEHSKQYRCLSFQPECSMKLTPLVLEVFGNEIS
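Two reagent solutions held at 4 deg C in the dark were dispensed, compounds pinned at 23 nl, and the mixture incubated 2 h at room temperature. Read-out: fluorescence polarization of VDR–SRC2-3 peptide binding.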
Glioma ERSR ind: inducers of ER stress response in human glioma cells; U87-MG GRP78 promoter luciferase reporter, 16 h; Potency, µM, inactives show at the top dose activation, most hits filed as activators; 0.02% of 420,000 active; further: series mostly up to about 76 µM; % of control where 0% means no effect; nearly all actives have a fitted effect of over 35% in size
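Stably transfected U87-MG glioma cells carrying a GRP78-based luciferase sensor; 16 h compound incubation. Luminescence end-point read 10 min after Bright-Glo addition at room temperature.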
G9a inh: inhibitors of human histone lysine methyltransferase G9a. Q96KQ7. G9a H3K9 monomethylation, AlphaScreen, 2 h. Potency, µM (top dose mostly 102 µM), for inactives: at the highest dose activity, negative = inhibition, usual class: inhibitors. 8.8% of 350,000 active; further: on the % scale 0 is the no-effect control and ±100 the full control effect; nearly all actives have a fitted effect of over 75% in size
Target sequence (Q96KQ7 913-1193 limits assumed): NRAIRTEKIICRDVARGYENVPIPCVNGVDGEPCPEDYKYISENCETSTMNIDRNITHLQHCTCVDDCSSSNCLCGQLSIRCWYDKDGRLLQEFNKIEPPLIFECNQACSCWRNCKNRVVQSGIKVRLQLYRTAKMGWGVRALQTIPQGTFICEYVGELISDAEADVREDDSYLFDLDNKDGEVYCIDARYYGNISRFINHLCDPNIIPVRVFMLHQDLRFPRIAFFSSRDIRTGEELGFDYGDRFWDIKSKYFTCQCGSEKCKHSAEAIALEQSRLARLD
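Chemiluminescent proximity detection of H3K9 monomethylation, read after 10 min bead incubation in the dark. Reaction: 20 nM G9a, 500 nM biotin-H3K9 peptide, 20 uM SAM cofactor, 2 h, room temperature, following 15 min enzyme-compound preincubation.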
12-LOX inh: inhibitors of human 12S-lipoxygenase ALOX12; purified 12hLO, xylenol orange hydroperoxide absorbance; Potency, µM (highest dose often 108 µM), for inactives: at the highest dose activity change, negative = inhibition, most hits filed as inhibitors; 1.1% of 580,000 active; AID 1671190; further: on the % scale 0 is the no-effect control and ±100 the full control effect
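Hydroperoxide product was detected by ferrous iron/xylenol orange as the 573 to 405 nm absorbance ratio. Arachidonic acid at 40 uM (final) was turned over for 30 min at room temperature by 150 nM human 12hLO, pH 7.0 Hepes buffer, after 15 min compound preincubation.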
Starred values were filed as active, the others as inactive; ? = inconclusive; · = no result shown; ! = not confirmed by another sample; [ ] = another dose, or the depositor's remark. The sample as a whole holds a higher share of hits than the screen did. The call rests on the fitted dose curve; in most records, active means well fitted curve in the direction sought with a large enough effect; inconclusive means small, poorly fitted or top-dose-only effect, or another doubt; inactive means no such curve, though single readings can be large; an effect the other way counts as inactive or inconclusive. Potency means the concentration at half of the fitted maximal effect.

SMILES	Sfp PPTase inh	VDR inhibitor	Glioma ERSR ind	G9a inh	12-LOX inh
CC1=NN(C(N)=S)C(=O)C1N=Nc1ccccc1O (stereo not drawn)	10%	1%	10%	·	0%
Cc1ccc(-c2cnc(SCC(=O)Nc3cccc(Cl)c3)o2)cc1C	·	·	·	·	1%
Cc1cccc(N(Cc2cc3ccc(C)cc3[nH]c2=O)C(=O)c2ccco2)c1	22µM*	?	-2%	?	?
Cc1cc(C)c(S(=O)(=O)Nc2cccc3nsnc23)c(C)c1	-4%	-15%	5%	3.2µM*	?
Nn1cnnc1N/N=C\c1ccc(-c2ccccc2[N+](=O)[O-])o1	45µM*	?	5%	35µM*	?
CCN(C(=O)c1ccco1)c1nc(-c2ccc(OC)cc2)cs1	89µM*	-7%	3%	15%	-8%
CCCCCOP(=O)(OCCCCC)C1(NS(=O)(=O)c2ccccc2)C=CC(=O)c2ccccc21 (stereo not drawn)	11%	4%	0%	8.9µM*	?
O=C(C1CC1)N(C1CCOCC1)C1CCN(S(=O)(=O)c2ccc(F)c(Cl)c2)CC1	·	·	·	·	14%
COc1nc2ccccc2nc1N1CCC(C(=O)Nc2cc(C)cc(C)c2)CC1	·	·	·	·	-5%
O=c1oc2ccc3ccccc3c2cc1-c1nc2c(s1)CCc1ccccc1-2	·	-6%	-1%	·	·
COc1ccc(-c2cc3ccc(OC)cc3oc2=O)c(OC)c1	·	·	·	·	-27%
Cc1cc(C)c2c(N)c(C(=O)NN)sc2n1	-10%	-4%	9%	-43%	0%
CCOC(=O)CCCCC(=O)c1[nH]c(=O)[nH]c1CSc1nc2ccccc2[nH]1	-12%	1%	3%	1.6µM*	-26%
Cc1ccc(CNC(=O)C2c3ccccc3C(=O)N(C)C2c2c[nH]c3ccccc23)o1 (stereo not drawn)	50µM*	10%	-1%	?	?
O=C(NNc1ccccc1[N+](=O)[O-])Nc1ccc(F)cc1F	-6%	-26%	-6%	32µM*	?
Cc1ccc(-c2nc3ccccc3o2)cc1NC(=S)NC(=O)c1cc2ccccc2o1	?	-13%	4%	50µM*	8%
COc1ccc(CC(=O)NC2CCN(c3cc(-c4ccc(Cl)cc4)[nH]n3)C2)cc1OC (stereo not drawn)	·	·	·	·	-18%
CCOC(=O)C1=C(c2ccccc2)OC(N)=C(C#N)C1c1ccco1 (stereo not drawn)	1%	9%	-2%	45µM*	0%
O=C(CSc1ncnc2ccccc12)Nc1ccc(F)cc1F	·	·	·	·	11%
Clc1ccccc1CN1CCN(CCCc2ccccc2)CC1	79µM*	?	-5%	13µM*	-36%
CCOC(=O)COc1nc(-c2ccco2)c2c(c1C#N)CCC2	·	·	·	·	-18%
CNC(=S)NNC(=O)c1sccc1OCc1ccc(Cl)cc1Cl	2%	0%	-3%	22%	10%
COc1ccc2[nH]c(=O)c(CNc3ccccc3)cc2c1	50µM*	-4%	?	35µM*	?
CC(=O)C1(C)N(O)C(C)(C)C(c2ccc(Cl)c(C)c2)=[N+]1[O-] (stereo not drawn)	·	·	·	·	2%
CCCCn1c(N)c(N(CCOC)C(=O)c2cc(-c3ccc(F)cc3)nc3ccccc23)c(=O)[nH]c1=O	·	11%	-2%	45µM*	?
SMILES	Sfp PPTase inh	VDR inhibitor	Glioma ERSR ind	G9a inh	12-LOX inh
COc1ccc2c(c1)NC(c1ccc(N(C)C)cc1)c1cccn1-2 (stereo not drawn)	?	4%	4%	79µM*	?
O=C(Nc1cnc2ccccc2c1)c1ccc(Cl)cc1Cl	·	·	·	·	23%
COc1cccc(-c2nc3c(c(SCC(=O)N4CCOCC4)n2)Cc2c(CO)cnc(C)c2O3)c1	16%	-29%	-1%	14µM*	·
CCOc1ccccc1N=NC1C(=O)N(C(N)=S)N=C1C (stereo not drawn)	-25%	-12%	-3%	50µM*	-1%
Cc1ccc(CNC(=O)C2CCCN(C(=O)Nc3ccc(F)cc3)C2)cc1 (stereo not drawn)	1%	6%	-6%	9%	-3%
CC(=O)NC(C(=O)Nc1ccc(SC2CCCC2)cc1)C(C)C (stereo not drawn)	·	·	·	·	34%
Cc1ccc(S(=O)(=O)N2[C@@H]3CC[C@H]2CC(NC(=O)c2ccncc2)C3)c(C)c1 (stereo partly drawn)	·	·	·	·	18µM*
N#C/C(=C(/O)CCl)c1nc2c(s1)CCc1ccccc1-2	56µM*	?	?	3.5µM*	16µM*
Cc1ccc2sc(N(CCCN(C)C)C(=O)c3ccc(S(=O)(=O)N(C)Cc4ccccc4)cc3)nc2c1C	·	7%	-1%	10µM*	28µM*
CCCC(=O)Nc1sc(Cc2ccccc2)c(C)c1C(N)=O	13µM*	?	1%	3.5µM*	?
CC(=O)NC1C(=O)N(CCN2CCOCC2)c2ccc(Cl)cc21 (stereo not drawn)	?	?	0%	32µM*	40µM*
Cc1cc(NS(=O)(=O)c2ccc(NC(=S)NC(=O)/C=C/c3ccccc3)cc2)no1	16%	16%	-1%	?	?
CC(=O)N1CCN(c2ccc(NC(=O)c3ccc(C(C)(C)C)cc3)cc2)CC1	-17%	-7%	-1%	11µM*	0%
CN(C)c1ccc(NC(=O)Cn2cc(S(=O)(=O)Cc3ccccc3Cl)c3ccccc32)cc1	·	-5%	·	5µM*	-26%
COc1ccc(NC(=S)NN2C(C)CCCC2C)cc1 (stereo not drawn)	13%	-11%	-3%	?	?
N#C/C(=C/C1=C(N2CCOCC2)C(=C/c2ccccc2)/CC1)C(=O)Nc1ccccc1F	·	4%	0%	·	-7%
CCOC(=O)c1c(C)[nH]c(N=Nc2ccccc2Cl)c1C	?	-13%	11%	-119%[59 µM]	-1%
COc1ccccc1-c1oc2ccccc2c(=O)c1O	5%	6%	-4%	·	·
O=C1OCC2(CCN(Cc3cccc(OC(F)(F)F)c3)C2)N1c1ccncc1 (stereo not drawn)	·	·	·	·	-3%[176 µM]
COc1ccc(CCNC(=O)COc2ccc(S(=O)(=O)N3CCCC3)cc2)cc1	2%	-3%	-1%	·	-5%
Cc1cc(N2C(=O)C(O)=C(C(=O)c3ccco3)C2c2ccc(Cl)cc2)no1 (stereo not drawn)	11%	-8%	-4%	?	?
Cc1ccc(NC(=S)Nc2ccccc2)nc1	·	·	·	·	22µM*
CCN(CC)CCOC(=O)C1(c2ccc(OC)c(OC)c2)CCCC1	79µM*	9%	-3%	?	-25%
